The target of one test is PRSS27. Put plainly: pooled miR-30 sensor sort-seq; sequence = guide strand. The note with it: shRNA.
TTTGCTGTAGAGCAGGTTGCAC yielded a sensor-assay potency score (higher = more potent) of -0.973.
The same measure, in the same setting: the value for TTACAAATGAGTCTGGTGGGGC was -0.115.
TGACACGGATGTAGACACCTGG yielded a sensor-assay potency score (higher = more potent) of -0.413.
Regarding ATACATAGCGTGTGGTCCCGGC, the sensor-assay potency score (higher = more potent) is -0.586.
Still for that read-out and setting: as for AAACTCGGTGTCTTTGCTGTAG, the figure is -0.247; as for TCATTCTTGATGGTTTTGGGTT, -0.872.
TTGCTGTAGAGCAGGTTGCACT came in with a sensor-assay potency score (higher = more potent) of -1.36.
On the same count and under the same terms, as for TAATTGGTGAAGGGCACTGGTG, the figure is -1.57.
The same measure, in the same setting: as for TACAGGGACGTCTCAGAGGTGT, the figure is -0.7; as for TGCAGTTTGGGGATGATCCGAT, 0.0447.

Another test has as its target PRSS35. The test is described as above. The note with it: shRNA.
Regarding TTTCTTTTTGTGAGCACGCTTC, the sensor-assay potency score (higher = more potent) was -0.433.
Take TAGAACAAACTATTTCTCCCAT: the sensor-assay potency score (higher = more potent) was 0.0739.
Sequence TTGGATTCGTCGGACACACTGC displayed a sensor-assay potency score (higher = more potent) of -0.732.
In turn, TTGAGTCGGCTCAAGAACCAAA came in with a sensor-assay potency score (higher = more potent) of -0.83.
Same read-out and setting: as for TTGTCCAAGATGCTGAACCTGC, the figure is -0.668; as for TAATACACAACCAGCATCCTAT, -0.461; as for TTACCATCATCTTAGCATCTGC, -0.234.
Turning to AAATCTTGAACTTTCACCCTGG, the sensor-assay potency score (higher = more potent) amounted to 0.84.
Same read-out and setting: as for TAACTTTCTGTCTCTATTCTGA, the figure is -0.225; as for TACACCTGTCTCTTTCTCCTAA, -0.12.
Same read-out and setting: as for TTCCTCATCTTCAACAACCCTA, the figure is 0.185; as for TCACATTTAATACACAACCAGC, -0.906.

The target in another test is PRSS57. The test is described as above. The conditions noted are these: shRNA.
Sequence TCTCTGTGGCTGAAGCAGTGGG registered a sensor-assay potency score (higher = more potent) of -1.07.
On the same count and under the same terms, the value for ATCGATGCCAAACACCTGCTGG was -0.864; that for TGGTAGTCGGGGTGTGTGGTGA was -0.823; that for TTCACGGGCAGCATCAGGGCGG was -0.51.
The same measure, in the same setting: the value for TGTGGTGAGAGCATCGATGCCA was 0.623; that for AAGTCAGACACGAAGCCCCAGC was -0.91.
On the same count and under the same terms, as for TACACGTCGGGGGTCTTGGGGT, the figure is -1.06; as for ACAAAGGCGGACACCTGCGTGT, -0.414; as for TCGGACCTTGGCCTCCATCAGT, -1.55.
With TCGATGCCAAACACCTGCTGGG, the sensor-assay potency score (higher = more potent) is -0.917.
Same read-out and setting: as for AGCATCGATGCCAAACACCTGC, the figure is -0.826; as for ACACCTGCGTGTACACGTCGGG, -0.753.

In the next test the target is PRUNE. Described as above. The conditions noted are these: shRNA.
Sequence TTTATGAGAACAGTATACCAGA gave a sensor-assay potency score (higher = more potent) of -0.563.
As for TGTCTATAGATAGTCTTCTGGT, the sensor-assay potency score (higher = more potent) is -0.567.
On the same count and under the same terms, as for TAGAGGTCGGGACTCCTGCAGA, the figure is -0.699; as for TTAAATAATAAAATGTGTCTGA, -0.11; as for TAATAGTATAACAAAATGCAAA, -1.31.
Still for that read-out and setting: as for TTTCTCTCTAGCTTGAGGCAGG, the figure is -0.511.

The record behind these values is the OligoGym collection.
Note: reference of the scale not given here.
